What all share (assay): DAPPL (digital affinity profiling via proximity ligation, sequencing); 10 mM Tris-HCl pH 7.5, 50 mM NaCl, 1 mM DTT, 4% glycerol, room temperature, 30 min; GST-TFs on glutathione beads, 16-mer random dsDNA library, 0.1% formaldehyde crosslink after washing; high values mean tight binding
In assay [1] the target is T1, FEV (Homo sapiens, UniProt Q99581 1-238).
T1 sequence: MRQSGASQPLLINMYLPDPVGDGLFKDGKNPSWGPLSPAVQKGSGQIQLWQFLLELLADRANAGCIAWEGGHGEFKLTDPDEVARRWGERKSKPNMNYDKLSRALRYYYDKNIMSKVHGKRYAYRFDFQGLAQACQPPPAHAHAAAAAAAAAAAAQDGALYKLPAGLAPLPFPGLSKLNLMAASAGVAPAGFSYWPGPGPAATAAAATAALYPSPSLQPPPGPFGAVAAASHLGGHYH
The settings on record: protein: recombinant; tags: N-terminal GST; dsDNA, one strand shown. Put shortly:
(§1)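 Binding signal is each hexamer's read frequency for a factor divided by its frequency in the tag-only sample. The factors were GST-fused human transcription factors from yeast, captured on glutathione beads, DNA-barcoded and pooled with that sample. Pools were incubated with 200 nmole of a random double-stranded 16-mer DNA library in Tris/NaCl/DTT/glycerol buffer at room temperature for 30 min, then washed, crosslinked with 0.1% formaldehyde, proximity-ligated with BsaI/T4 ligase (1 h, 37 °C), PCR-amplified and sequenced on an Illumina NextSeq500.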

In assay [2] the target is ETV5 (Homo sapiens, UniProt P41161 1-510). The settings on record: protein: recombinant; tags: N-terminal GST; dsDNA, one strand shown. In a few lines: as §1
Assay [3] deals with HSF1 (Homo sapiens, UniProt Q00613 1-529). The settings on record: protein: recombinant; tags: N-terminal GST; chain copies: 3; dsDNA, one strand shown. Put shortly:
as §1

Assay [4] concerns the target T2, SPIC (Homo sapiens, UniProt Q8N5J4 1-248).
T2 sequence: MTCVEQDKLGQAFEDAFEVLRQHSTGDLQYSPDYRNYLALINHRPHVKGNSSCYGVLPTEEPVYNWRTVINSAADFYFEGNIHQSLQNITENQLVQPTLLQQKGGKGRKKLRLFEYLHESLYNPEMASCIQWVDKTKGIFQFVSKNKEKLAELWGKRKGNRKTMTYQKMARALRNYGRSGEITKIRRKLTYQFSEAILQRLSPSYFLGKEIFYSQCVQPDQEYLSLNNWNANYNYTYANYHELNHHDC
As to conditions: protein: recombinant; tags: N-terminal GST; dsDNA, one strand shown. In a few lines:
as §1

The target in assay [5] is ELF4 (Homo sapiens, UniProt Q99607 1-663). As to conditions: protein: recombinant; tags: N-terminal GST; dsDNA, one strand shown. Put shortly: as §1
In assay [6] the target is T3, ELK4 (Homo sapiens, UniProt P28324-2 1-405).
T3 sequence: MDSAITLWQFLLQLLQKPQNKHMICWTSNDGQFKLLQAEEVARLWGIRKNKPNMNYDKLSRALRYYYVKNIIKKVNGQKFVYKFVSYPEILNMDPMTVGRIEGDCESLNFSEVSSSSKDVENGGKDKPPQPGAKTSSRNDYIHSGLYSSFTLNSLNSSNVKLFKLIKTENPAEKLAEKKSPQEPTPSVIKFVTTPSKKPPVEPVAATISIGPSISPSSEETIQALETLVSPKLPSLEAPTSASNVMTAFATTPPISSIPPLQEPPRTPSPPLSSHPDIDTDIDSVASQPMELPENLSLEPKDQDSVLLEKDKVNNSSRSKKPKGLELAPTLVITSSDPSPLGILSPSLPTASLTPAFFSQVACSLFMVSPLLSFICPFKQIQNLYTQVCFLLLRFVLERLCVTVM
As to conditions: protein: recombinant; tags: N-terminal GST; dsDNA, one strand shown. In a few lines:
as §1

The target of assay [7] is T4, ETV2 (Homo sapiens, UniProt O00321 1-342).
T4 sequence: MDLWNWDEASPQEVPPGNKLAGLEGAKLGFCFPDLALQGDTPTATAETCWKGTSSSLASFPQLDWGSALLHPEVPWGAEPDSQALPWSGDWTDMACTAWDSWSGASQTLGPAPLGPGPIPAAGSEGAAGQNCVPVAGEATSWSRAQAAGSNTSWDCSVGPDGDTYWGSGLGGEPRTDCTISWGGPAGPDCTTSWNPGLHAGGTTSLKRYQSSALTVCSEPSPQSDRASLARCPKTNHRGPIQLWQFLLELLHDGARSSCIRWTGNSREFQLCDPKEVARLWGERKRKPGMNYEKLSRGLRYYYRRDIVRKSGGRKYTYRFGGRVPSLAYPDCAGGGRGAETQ
As to conditions: protein: recombinant; tags: N-terminal GST; dsDNA, one strand shown. In a few lines:
as §1

Assay [8] has as its target T5, ELF3 (Homo sapiens, UniProt P78545 1-371).
T5 sequence: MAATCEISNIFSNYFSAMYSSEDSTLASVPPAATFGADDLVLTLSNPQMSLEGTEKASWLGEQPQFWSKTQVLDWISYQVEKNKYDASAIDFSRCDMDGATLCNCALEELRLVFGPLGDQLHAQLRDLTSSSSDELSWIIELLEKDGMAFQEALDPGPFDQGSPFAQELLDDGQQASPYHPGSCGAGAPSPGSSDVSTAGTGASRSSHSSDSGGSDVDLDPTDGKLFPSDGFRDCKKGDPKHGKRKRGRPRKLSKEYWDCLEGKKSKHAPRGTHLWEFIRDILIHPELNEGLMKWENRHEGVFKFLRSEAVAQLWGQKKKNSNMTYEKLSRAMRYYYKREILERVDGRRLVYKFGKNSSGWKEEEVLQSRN
As to conditions: protein: recombinant; tags: N-terminal GST; dsDNA, one strand shown. Put shortly:
as §1

For assay [9], the target named is CRX (Homo sapiens, UniProt O43186 1-299). The settings on record: protein: recombinant; tags: N-terminal GST; dsDNA, one strand shown. Put shortly:
as §1

The target of assay [10] is ETV1 (Homo sapiens, UniProt P50549 1-477). The settings on record: protein: recombinant; tags: N-terminal GST; dsDNA, one strand shown. In a few lines: as §1
The target in assay [11] is T6, ERF (Homo sapiens, UniProt P50548 1-548).
T6 sequence: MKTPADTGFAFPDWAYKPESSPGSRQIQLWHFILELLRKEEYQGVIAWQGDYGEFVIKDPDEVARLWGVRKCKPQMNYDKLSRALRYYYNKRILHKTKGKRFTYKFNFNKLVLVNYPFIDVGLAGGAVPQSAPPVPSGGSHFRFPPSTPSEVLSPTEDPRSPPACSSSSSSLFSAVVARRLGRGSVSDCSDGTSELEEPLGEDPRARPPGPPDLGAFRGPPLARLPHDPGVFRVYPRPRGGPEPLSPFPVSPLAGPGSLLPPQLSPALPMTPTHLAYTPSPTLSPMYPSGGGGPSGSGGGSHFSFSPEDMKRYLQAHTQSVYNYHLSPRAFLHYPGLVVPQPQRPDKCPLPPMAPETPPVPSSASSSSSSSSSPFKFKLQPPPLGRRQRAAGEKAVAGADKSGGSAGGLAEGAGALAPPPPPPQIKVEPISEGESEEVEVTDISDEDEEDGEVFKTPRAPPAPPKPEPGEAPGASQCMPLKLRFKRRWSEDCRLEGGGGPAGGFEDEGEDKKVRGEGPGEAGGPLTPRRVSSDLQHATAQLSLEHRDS
The settings on record: protein: recombinant; tags: N-terminal GST; dsDNA, one strand shown. Put shortly:
as §1

Assay [12] has as its target T7, ETV3L (Homo sapiens, UniProt Q6ZN32 1-361).
T7 sequence: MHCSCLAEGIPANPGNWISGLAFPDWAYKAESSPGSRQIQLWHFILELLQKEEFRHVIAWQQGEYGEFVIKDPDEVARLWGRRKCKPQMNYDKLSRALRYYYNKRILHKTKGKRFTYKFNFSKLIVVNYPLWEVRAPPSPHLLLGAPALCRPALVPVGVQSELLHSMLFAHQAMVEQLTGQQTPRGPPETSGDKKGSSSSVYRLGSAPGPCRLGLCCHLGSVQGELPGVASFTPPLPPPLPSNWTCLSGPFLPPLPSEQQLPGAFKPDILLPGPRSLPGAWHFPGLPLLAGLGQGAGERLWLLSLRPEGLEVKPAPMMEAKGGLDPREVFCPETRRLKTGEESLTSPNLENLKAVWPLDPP
As to conditions: protein: recombinant; tags: N-terminal GST; dsDNA, one strand shown. In a few lines: as §1

For assay [13], the target named is T8, ETS2 (Homo sapiens, UniProt P15036 1-469).
T8 sequence: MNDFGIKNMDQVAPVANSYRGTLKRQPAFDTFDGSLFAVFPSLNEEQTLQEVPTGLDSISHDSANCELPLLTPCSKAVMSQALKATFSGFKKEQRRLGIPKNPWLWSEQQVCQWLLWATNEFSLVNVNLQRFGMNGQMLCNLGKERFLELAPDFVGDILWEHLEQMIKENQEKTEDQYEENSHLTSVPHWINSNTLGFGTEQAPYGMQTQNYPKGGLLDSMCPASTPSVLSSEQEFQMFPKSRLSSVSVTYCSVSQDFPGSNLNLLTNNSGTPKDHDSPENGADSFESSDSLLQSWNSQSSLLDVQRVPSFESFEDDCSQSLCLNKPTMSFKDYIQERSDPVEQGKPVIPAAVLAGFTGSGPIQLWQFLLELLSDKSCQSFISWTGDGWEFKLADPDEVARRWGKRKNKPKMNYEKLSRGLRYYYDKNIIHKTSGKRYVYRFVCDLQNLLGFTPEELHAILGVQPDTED
As to conditions: protein: recombinant; tags: N-terminal GST; dsDNA, one strand shown. Put shortly: as §1

Assay [14] deals with T9, SPDEF (Homo sapiens, UniProt O95238 1-335).
T9 sequence: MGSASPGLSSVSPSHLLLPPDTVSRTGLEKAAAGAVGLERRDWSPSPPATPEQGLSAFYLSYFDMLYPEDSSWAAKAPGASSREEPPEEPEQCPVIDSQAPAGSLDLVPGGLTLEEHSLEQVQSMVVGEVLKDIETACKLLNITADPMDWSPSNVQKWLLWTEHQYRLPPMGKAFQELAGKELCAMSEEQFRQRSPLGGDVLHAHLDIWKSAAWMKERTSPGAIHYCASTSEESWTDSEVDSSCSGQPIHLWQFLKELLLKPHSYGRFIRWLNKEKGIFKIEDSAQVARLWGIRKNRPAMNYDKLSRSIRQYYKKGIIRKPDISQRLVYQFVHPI
The settings on record: protein: recombinant; tags: N-terminal GST; dsDNA, one strand shown. Put shortly:
as §1

Assay [15] has as its target T10, ETV7 (Homo sapiens, UniProt Q9Y603 1-341).
T10 sequence: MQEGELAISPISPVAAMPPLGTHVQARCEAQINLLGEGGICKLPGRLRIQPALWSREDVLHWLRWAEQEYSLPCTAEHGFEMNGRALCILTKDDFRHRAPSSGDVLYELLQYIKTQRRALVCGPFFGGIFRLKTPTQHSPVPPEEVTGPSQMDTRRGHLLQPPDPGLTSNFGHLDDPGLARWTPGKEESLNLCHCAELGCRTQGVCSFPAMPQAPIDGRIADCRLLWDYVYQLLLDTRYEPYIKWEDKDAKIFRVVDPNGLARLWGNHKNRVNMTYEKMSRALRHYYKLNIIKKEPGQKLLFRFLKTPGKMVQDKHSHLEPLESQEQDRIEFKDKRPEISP
As to conditions: protein: recombinant; tags: N-terminal GST; dsDNA, one strand shown. Put shortly: as §1

Assay [16] addresses T11, ELF5 (Homo sapiens, UniProt Q9UKW6-2 1-255).
T11 sequence: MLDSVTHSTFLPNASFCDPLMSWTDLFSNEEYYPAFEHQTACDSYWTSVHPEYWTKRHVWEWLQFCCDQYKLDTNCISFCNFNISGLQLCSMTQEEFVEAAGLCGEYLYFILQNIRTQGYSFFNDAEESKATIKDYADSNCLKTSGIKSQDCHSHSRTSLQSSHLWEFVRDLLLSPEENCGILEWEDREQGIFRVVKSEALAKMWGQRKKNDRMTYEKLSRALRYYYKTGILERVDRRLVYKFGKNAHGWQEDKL
As to conditions: protein: recombinant; tags: N-terminal GST; dsDNA, one strand shown. Put shortly: as §1

Assay [17] deals with T12, ETV3 (Homo sapiens, UniProt P41162-2 1-143).
T12 sequence: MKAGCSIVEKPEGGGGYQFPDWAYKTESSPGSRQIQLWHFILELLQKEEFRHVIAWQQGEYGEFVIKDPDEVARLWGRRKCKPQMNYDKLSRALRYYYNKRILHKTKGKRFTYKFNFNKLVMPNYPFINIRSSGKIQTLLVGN
As to conditions: protein: recombinant; tags: N-terminal GST; dsDNA, one strand shown. In a few lines: as §1

Assay [18] has as its target ETV6 (Homo sapiens, UniProt P41212 1-452). As to conditions: protein: recombinant; tags: N-terminal GST; dsDNA, one strand shown. In a few lines:
as §1

Sequence of HSF1 (Q00613 whole entry): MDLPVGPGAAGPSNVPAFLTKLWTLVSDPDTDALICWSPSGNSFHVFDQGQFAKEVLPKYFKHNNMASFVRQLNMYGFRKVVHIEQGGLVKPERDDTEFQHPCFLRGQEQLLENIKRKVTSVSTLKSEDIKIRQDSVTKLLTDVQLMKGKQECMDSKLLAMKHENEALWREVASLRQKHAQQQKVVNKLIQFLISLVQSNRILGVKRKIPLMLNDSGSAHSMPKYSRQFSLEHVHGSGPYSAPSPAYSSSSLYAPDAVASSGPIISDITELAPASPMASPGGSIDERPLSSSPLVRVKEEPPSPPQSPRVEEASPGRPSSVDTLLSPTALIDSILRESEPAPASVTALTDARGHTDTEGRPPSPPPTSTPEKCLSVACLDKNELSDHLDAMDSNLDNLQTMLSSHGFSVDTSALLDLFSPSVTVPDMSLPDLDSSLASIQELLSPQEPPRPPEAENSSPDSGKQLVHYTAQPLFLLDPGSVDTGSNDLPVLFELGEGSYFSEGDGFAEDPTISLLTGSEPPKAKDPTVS
Sequence of ETV6 (P41212 whole entry): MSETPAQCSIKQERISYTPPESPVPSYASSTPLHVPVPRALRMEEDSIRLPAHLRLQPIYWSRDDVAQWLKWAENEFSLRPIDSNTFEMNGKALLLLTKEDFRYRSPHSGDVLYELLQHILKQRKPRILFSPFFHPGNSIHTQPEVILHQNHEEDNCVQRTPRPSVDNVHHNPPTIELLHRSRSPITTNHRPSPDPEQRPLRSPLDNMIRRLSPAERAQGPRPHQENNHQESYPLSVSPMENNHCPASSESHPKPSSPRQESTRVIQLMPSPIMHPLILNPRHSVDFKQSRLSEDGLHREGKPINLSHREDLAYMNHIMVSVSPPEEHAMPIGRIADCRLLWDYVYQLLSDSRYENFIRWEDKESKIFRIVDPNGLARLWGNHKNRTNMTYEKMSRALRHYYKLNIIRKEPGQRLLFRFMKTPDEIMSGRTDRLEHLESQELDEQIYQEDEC
Sequence of ELF4 (Q99607 whole entry): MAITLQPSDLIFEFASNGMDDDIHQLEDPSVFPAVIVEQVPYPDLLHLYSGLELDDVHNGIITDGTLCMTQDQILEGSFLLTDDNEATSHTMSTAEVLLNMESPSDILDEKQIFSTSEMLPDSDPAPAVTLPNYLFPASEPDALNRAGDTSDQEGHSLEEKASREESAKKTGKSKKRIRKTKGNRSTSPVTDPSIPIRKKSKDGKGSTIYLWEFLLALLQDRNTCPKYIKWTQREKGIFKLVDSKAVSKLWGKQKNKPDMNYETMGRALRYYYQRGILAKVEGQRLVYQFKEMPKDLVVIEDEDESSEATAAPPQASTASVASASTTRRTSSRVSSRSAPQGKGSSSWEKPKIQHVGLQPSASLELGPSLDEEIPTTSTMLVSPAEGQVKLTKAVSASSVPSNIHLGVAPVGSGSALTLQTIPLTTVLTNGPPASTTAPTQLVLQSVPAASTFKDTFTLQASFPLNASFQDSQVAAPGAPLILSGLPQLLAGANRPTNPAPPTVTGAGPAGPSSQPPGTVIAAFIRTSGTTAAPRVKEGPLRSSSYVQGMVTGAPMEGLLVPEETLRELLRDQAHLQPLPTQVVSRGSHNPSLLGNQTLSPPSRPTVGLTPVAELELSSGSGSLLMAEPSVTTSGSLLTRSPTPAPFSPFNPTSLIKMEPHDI
Sequence of CRX (O43186 whole entry): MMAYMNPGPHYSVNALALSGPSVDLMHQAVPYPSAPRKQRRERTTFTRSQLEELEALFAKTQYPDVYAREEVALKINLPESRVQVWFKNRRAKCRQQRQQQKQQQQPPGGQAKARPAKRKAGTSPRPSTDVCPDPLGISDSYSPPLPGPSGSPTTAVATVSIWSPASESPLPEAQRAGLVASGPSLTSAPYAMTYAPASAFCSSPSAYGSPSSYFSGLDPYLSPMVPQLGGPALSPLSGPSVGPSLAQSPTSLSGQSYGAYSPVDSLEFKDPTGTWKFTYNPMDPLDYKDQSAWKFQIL
Sequence of ETV5 (P41161 whole entry): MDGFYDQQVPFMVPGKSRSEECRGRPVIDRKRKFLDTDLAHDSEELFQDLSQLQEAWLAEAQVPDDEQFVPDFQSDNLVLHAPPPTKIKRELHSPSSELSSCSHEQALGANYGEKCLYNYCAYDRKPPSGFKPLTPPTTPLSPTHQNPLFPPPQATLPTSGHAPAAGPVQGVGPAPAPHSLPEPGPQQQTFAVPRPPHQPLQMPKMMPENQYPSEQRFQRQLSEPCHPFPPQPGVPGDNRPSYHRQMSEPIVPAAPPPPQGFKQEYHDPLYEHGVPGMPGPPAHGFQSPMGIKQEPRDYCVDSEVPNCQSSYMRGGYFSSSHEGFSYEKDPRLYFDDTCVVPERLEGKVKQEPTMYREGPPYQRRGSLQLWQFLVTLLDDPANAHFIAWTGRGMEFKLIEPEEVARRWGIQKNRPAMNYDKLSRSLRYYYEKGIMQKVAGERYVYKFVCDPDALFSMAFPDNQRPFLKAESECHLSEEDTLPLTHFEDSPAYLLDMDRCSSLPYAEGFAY
Sequence of ETV1 (P50549 whole entry): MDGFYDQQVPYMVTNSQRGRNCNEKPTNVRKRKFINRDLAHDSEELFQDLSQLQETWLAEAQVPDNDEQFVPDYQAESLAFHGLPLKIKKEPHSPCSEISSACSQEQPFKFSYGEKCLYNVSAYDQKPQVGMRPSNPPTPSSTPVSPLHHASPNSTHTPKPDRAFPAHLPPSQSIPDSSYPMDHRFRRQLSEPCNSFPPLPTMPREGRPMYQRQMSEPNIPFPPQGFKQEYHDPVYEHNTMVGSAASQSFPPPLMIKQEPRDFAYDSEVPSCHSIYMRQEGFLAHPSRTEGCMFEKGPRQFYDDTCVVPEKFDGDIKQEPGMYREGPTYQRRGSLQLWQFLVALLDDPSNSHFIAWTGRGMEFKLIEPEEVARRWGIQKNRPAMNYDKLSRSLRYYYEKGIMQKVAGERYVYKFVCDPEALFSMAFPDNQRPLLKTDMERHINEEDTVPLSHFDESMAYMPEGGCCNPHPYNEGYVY

Regarding TGATGC, the binding signal is 1.44 fold enrichment (6-mer frequency, TF over GST control) in assay [1]; 1.49 fold enrichment (6-mer frequency, TF over GST control) in assay [2]; 1.27 fold enrichment (6-mer frequency, TF over GST control) in [3]; 1.72 fold enrichment (6-mer frequency, TF over GST control) in assay [4]; 1.66 fold enrichment (6-mer frequency, TF over GST control) in assay [5]; 1.6 fold enrichment (6-mer frequency, TF over GST control) in assay [6]. Also, the binding signal in assay [7] was 1.49 fold enrichment (6-mer frequency, TF over GST control); in [8], 1.71 fold enrichment (6-mer frequency, TF over GST control); in [9] it was 1.34 fold enrichment (6-mer frequency, TF over GST control); in assay [10], 1.55 fold enrichment (6-mer frequency, TF over GST control); in assay [11], 1.48 fold enrichment (6-mer frequency, TF over GST control); in assay [12], 1.61 fold enrichment (6-mer frequency, TF over GST control). Besides, the binding signal in assay [13] is 1.58 fold enrichment (6-mer frequency, TF over GST control); in [14], 1.45 fold enrichment (6-mer frequency, TF over GST control); in [15] it was 1.54 fold enrichment (6-mer frequency, TF over GST control); in assay [16], 1.52 fold enrichment (6-mer frequency, TF over GST control); in [17], 1.67 fold enrichment (6-mer frequency, TF over GST control); in assay [18] it was 1.52 fold enrichment (6-mer frequency, TF over GST control).

Values taken from publication PMC7862700, “An all-to-all approach to the identification of sequence-specific readers for epigenetic DNA modifications on cytosine”.
